The term Kd denotes the concentration at which binding is half-saturated.

One test deals with T1, TIE2.
T1 construct: gene TEK

A further test has as its system T2, TRKA.
T2 construct: gene NTRK1

A further test concerns T3, TRKC.
T3 construct: gene NTRK3
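Also: kd values determined as follow-up on hits from a single-replicate KINOMEscan panel screen.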

On to `Fc1cc(Cl)ccc1Nc1ccnc2cc(-c3ccc(CN4CCCCC4)o3)ccc12` [GW560116], for which, in the test on SRC, the affinity, expressed as Kd, was 4400 nM. On to `O=C1NC(=O)C(N2CCc3ccccc32)=C1c1ccccc1Cl` [SB-373598], for which the Kd in the test with SRMS and with TAOK2 was greater than 10000 nM each time. In the case of `Cc1ccc(C(=O)Nc2ccc(Nc3ccnc4cc(-c5ccccn5)ccc34)cc2O)cc1.Cl` [GW440146], the Kd with SRMS stood at 350 nM; in the test with TNK2, 120 nM. Take `COc1cccc(-c2cc(-c3c[nH]nc3-c3ccccn3)ccn2)c1` [GW680338]: in the test with SRPK1, the Kd was greater than 10000 nM. For the compound `CS(=O)(=O)c1ccc(-c2nc3n(c2-c2ccncc2)CCC3)cc1` [SKF-105942], the Kd with STK16 and with TSSK1B was greater than 10000 nM each time. `COc1cc2ncn(-c3cc(OCC4CCCO4)c(C(N)=O)s3)c2cc1OC` (stereo not drawn) [GSK204607] returned a dissociation constant Kd in the test on STK35 of 3600 nM. With `Cl.O=C(Nc1cccc(-c2nn3ncccc3c2-c2ccnc(Nc3cccnc3)n2)c1)c1c(F)cccc1F` [GSK312879], the Kd in the test with STK36 turned out to be 98 nM. Consider `Cc1ccccc1-n1cnc2c(N)ncnc21` [SKF-97510], for which the Kd in the test on SYK and in the test on TLK1 was greater than 10000 nM throughout.

For `NC(=O)c1nnc2ccccc2c1N`, the Kd in the test on TIE2 was greater than 10000 nM. Same read-out and setting: with `O=C(Nc1ccccc1)Nc1cccc(Oc2ccc3nccn3n2)c1` the figure was greater than 10000 nM.

In the test with TNIK, `COc1ccc(Nc2nccc(-c3cccc(NC(=O)c4cc5cc(F)ccc5[nH]4)c3)n2)cc1` [GSK1229782] registered a Kd of 820 nM.

`Cc1ccc(-c2cc(-c3c[nH]nc3-c3ccccn3)ccn2)cc1` [GW684088] returned a Kd with TNIK of 160 nM.

`Cc1cc(-c2ccc3c(c2)CC[C@@H](N[C@@H](C)c2ccccc2)C3)cnc1N.Cl` [GW412617] registered a Kd in the test with TRKA of 2500 nM. `COc1cccc(NC(=O)NC2CCN(c3ccnc(Nc4ccc(F)cc4)n3)C2)c1` (stereo not drawn) [GSK1379721]: in the test with TRKC, the Kd is 310 nM.

Values taken from paper PMC5540273 (PLoS ONE, 2017).
